High-throughput results deposited in PubChem by Broad Institute.
ERAP1 inh: ERAP1 (human) enzyme inhibition | recombinant ERAP1, Leu-AMC fluorescence, 60 min | inhibition, % at 10.7 µM | 0.15% of 340,000 active;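 active = mean replicate inhibition of at least 30%, or all replicates individually reaching that 30% level; inactive = mean below 30% and not every replicate reaching it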;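 note: 0% = neutral control wells and 100% = L-leucinethiol positive control wells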
Casp6 inh: caspase-6 (human) enzyme inhibition. P55212. purified caspase-6, Z-VEID-R110 cleavage fluorescence. inhibition, % at 12.5 µM. 0.53% of 350,000 active;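 active = mean inhibition across replicates at least about 35%, with every replicate also reaching that limit, limit read from the data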;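 note: 0% = median of neutral control wells and 100% = no fluorescence left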
Target sequence (P55212 24-179 limits assumed): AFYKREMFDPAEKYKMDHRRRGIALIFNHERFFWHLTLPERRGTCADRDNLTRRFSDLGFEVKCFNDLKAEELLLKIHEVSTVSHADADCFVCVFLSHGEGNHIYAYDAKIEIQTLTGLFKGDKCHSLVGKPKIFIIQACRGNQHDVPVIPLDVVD
Target sequence (P55212 194-293 limits assumed): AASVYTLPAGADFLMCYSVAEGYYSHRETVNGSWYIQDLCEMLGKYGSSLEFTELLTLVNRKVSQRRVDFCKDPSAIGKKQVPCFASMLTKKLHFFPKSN
GSIS activator: primary screen for activators of insulin secretion dependent on glucose, INS-1E cells, GLuc reporter luminescence; INS-1E GLuc reporter insulin secretion, 2-3 h; activation, % at 16.6 µM; 0.61% of 370,000 active; AID 743287;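 active = lowest replicate activation of at least 40%, so every replicate reaches that level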;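 note: 0% = median of neutral control wells and 100% = median of IBMX positive control wells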
SIRT5 inh: inhibitors of human sirtuin-5 desuccinylase. 1.1% of 330,000 active. Q9NXA8. Purified SirT5, succinyl-peptide AMC, trypsin-coupled fluorescence. inhibition, % at 15 µM. AID 652115; in the data active = inhibition above about 15%
Target sequence (Q9NXA8 whole entry, looked up): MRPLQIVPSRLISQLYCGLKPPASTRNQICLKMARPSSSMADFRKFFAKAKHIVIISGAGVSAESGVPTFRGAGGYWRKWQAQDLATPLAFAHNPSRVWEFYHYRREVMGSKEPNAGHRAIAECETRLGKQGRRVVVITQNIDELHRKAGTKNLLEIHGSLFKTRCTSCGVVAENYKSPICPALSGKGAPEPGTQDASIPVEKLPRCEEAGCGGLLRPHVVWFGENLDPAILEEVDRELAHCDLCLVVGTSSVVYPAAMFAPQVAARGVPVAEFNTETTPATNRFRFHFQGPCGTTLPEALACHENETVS
FGF22 binding: FGF22 (human) thermal shift binding | activity (Tm shift, normalised), % at 9.99 µM | recombinant FGF22 thermal shift, SYPRO orange fluorescence; percent of sucrose octasulfate shift, DMSO zero | Q9HCT0 | 1.5% of 340,000 active;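 active = mean Tm shift, scaled 0 neutral to 100 positive control, at about 1.3% or above, every replicate too, limit read from the data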
* marks the source's active call; other numbers are inactive results; . = no result shown. An excerpt weighted towards active compounds, which were near 3.3% of everything screened.

SMILES	ERAP1 inh	Casp6 inh	GSIS activator	SIRT5 inh	FGF22 binding
CCOC(=O)c1[nH]c(C)c(C(=O)OCC)c1C	.	1.1	4.1	.	0.4
C[C@@H]1CN([C@@H](C)CO)C(=O)c2cc(NS(=O)(=O)c3cccs3)ccc2O[C@@H](C)CCCCO[C@@H]1CN(C)Cc1ccc(C(F)(F)F)cc1	1.0	-1.7	-10.9	19.0*	0.3
Cn1ncc2c(=O)n(/N=C/c3ccccc3)cnc21	-1.5	-2.3	-5.1	-1.6	43.7*
C[C@@H]1CN([C@H](C)CO)C(=O)Cc2cc(NC(=O)CCCCCC(=O)Nc3ccccc3N)ccc2O[C@@H]1CN(C)Cc1ccc(Oc2ccccc2)cc1	0.2	-1.6	8.2	16.0*	-0.4
CCNc1nc(NCC)n2c(SCC(=O)N(CC)C3CCCCC3)nnc2n1	.	.	73.7*	.	.
CC(C)C#Cc1ccc2c(c1)O[C@H](CN(C)Cc1ccccc1)[C@H](C)CN([C@H](C)CO)S2(=O)=O	1.4	-1.0	2.4	16.2*	-0.1
CC(C)NC(=O)Nc1ccc2c(c1)C(=O)N(C)C[C@H](C)[C@@H](CN(C)C(=O)OC(C)(C)C)O2	.	.	10.0	.	.
O=C(CN1CCOCC1)N[C@H]1CC[C@H](CCn2cc(C3CCCCC3)nn2)O[C@H]1CO	-1.3	3.2	3.6	7.8	-0.3
COC(=O)c1ccc(OC(=O)/C=C/c2ccco2)cc1	2.1	35.8*	-5.0	-2.8	0.4
CC(=O)N(C)C[C@H]1Oc2cc(C#Cc3ccccc3)ccc2S(=O)(=O)N([C@H](C)CO)C[C@H]1C	-0.1	-0.4	-17.0	6.8	-0.4
CCC(Sc1nc(C)cc(C)n1)C(=O)Nc1nccs1 (configuration not stated)	2.7	-4.1	55.0*	0.6	-0.1
CN(C)CCCNC(=O)C[C@@H]1C=C[C@@H](NC(=O)Cc2cccnc2)[C@@H](CO)O1	-0.3	-3.2	2.8	-2.1	.
Cc1noc(C)c1S(=O)(=O)Nc1ccc2c(c1)C(=O)N([C@@H](C)CO)C[C@H](C)[C@H](CN(C)C(=O)NC(C)C)OCCCC[C@H](C)O2	0.0	3.4	0.8	-4.1	-0.1
C[C@@H]1CN([C@H](C)CO)C(=O)c2cc(NS(=O)(=O)c3ccccc3)ccc2O[C@@H]1CN(C)Cc1ccc(-c2ccccc2)cc1	-1.4	-0.9	-7.1	15.3*	-0.1
C[C@H](CO)N1C[C@H](C)[C@@H](CN(C)Cc2ccc(Cl)c(Cl)c2)Oc2ccc(NC(=O)c3ccncc3)cc2CC1=O	-0.6	0.0	-8.2	16.9*	0.1
Cc1c(NC(=O)CN2CCN(c3ccc(F)cc3)CC2)c(=O)n(-c2ccccc2)n1C	-6.0	1.2	5.5	-0.1	0.1
C[C@H](NC(=O)C1CCN(S(=O)(=O)c2ccccc2)CC1)C(=O)NC1CC1	-1.9	0.6	.	.	43.0*
ClCC1CSC(=NC23CC4CC(CC(C4)C2)C3)O1 (configuration not stated)	-0.4	-1.1	-23.1	16.8*	0.3
Cc1ccc(S(=O)(=O)Nc2ccc3c(c2)C(=O)N([C@H](C)CO)C[C@@H](C)[C@@H](CN(C)S(=O)(=O)c2ccc(F)cc2)OCCCC[C@H](C)O3)cc1	1.1	2.3	-0.9	13.2	0.0
CNC[C@H]1Oc2ccc(N)cc2CC(=O)N(C)C[C@H]1C	.	.	8.8	.	.
O=C(NC1=C(NC2CCS(=O)(=O)C2)C(=O)c2ccccc2C1=O)c1ccccc1 (configuration not stated)	3.3	95.2*	-32.2	2.4	-0.9
COc1cccc(CNC(=O)C[C@H]2C=C[C@@H](NC(=O)C3CC3)[C@H](CO)O2)c1	-1.1	-2.7	2.0	-2.1	0.0
O=C(Nc1ccccc1Cl)c1ccc2ccccc2c1	-2.3	-1.7	-1.7	0.5	0.1
Cc1cc(C(=O)NN=C2CCCC2)c2ccccc2n1	4.2	1.3	10.6	-5.2	-0.1
c1ccc(-c2nc3c([nH]2)CCc2nonc2-3)cc1	7.1	2.1	7.1	5.6	0.5
SMILES	ERAP1 inh	Casp6 inh	GSIS activator	SIRT5 inh	FGF22 binding
CC(C)NC(=O)N[C@H]1C=C[C@@H](CC(=O)NC2Cc3ccccc3C2)O[C@@H]1CO	2.4	-3.8	3.7	0.0	-0.3
CC(C)(C)c1ccc(OCCC(=O)OCC(=O)NC2CCS(=O)(=O)C2)cc1 (configuration not stated)	1.1	-3.7	-11.9	2.1	43.2*
O=C(CN1CCOCC1)N[C@@H]1CC[C@H](CCNC(=O)C2CCCCC2)O[C@H]1CO	-3.3	-1.3	17.1	15.4*	0.0
COc1ccc(C(NC(=O)C2C3C=CC(C3)C2C(=O)O)c2ccccc2)cc1 (configuration not stated)	1.2	1.3	2.6	1.4	51.6*
COc1ccc2c3c([nH]c2c1)[C@@H](CO)N(C(=O)c1ccc(F)cc1)CC31CCN(C)CC1	.	.	-0.2	.	.
CCc1cccc(C)c1NC(=O)CN(C)Cc1cccc(F)c1	0.7	0.7	.	-1.3	0.0
C[C@H](CO)N1C[C@H](C)[C@H](CN(C)C(=O)c2cnccn2)Oc2ncc(-c3cccc(F)c3)cc2C1=O	-2.3	0.6	7.5	-1.9	0.0
NC(=O)c1c(NC(=O)C(=O)N2CCOCC2)sc2c1CCCC2	2.2	-0.3	1.4	1.0	-0.1
C[C@H](CO)N1C[C@H](C)[C@H](CN(C)C(=O)Nc2ccccc2)Oc2c(NS(=O)(=O)c3ccc(Cl)cc3)cccc2C1=O	-5.4	-0.2	-17.6	1.2	0.0
Cc1ccc2c(c1)c1nnc(SCC(=O)Nc3cccc(Cl)c3C)nc1n2CC(=O)O	-6.0	-2.4	-18.3	2.4	1.7*
Cc1ccc(NCC(=O)N/N=C/c2cc(O)ccc2[N+](=O)[O-])cc1	5.2	2.3	-16.6	-3.4	43.0*
CC(=O)Nc1cccc(C(=O)OCc2ccc([N+](=O)[O-])cc2)c1	-2.0	-0.1	-5.9	-0.8	43.2*
CCNC(=O)OC[C@H]1O[C@H](C#Cc2ccc(C(C)(C)C)cc2)C=C[C@H]1O	-0.3	-1.5	24.7	.	40.9
C[C@H]1CN([C@@H](C)CO)C(=O)c2cc(C3=CCCC3)cnc2O[C@@H]1CN(C)Cc1ccc(F)cc1	-0.8	-1.0	-0.3	0.9	-0.1
O=C(Nc1ccccc1)N1CCCCN2[C@H](CO)[C@H](c3ccc(-c4ccccc4)cc3)[C@@H]2C1	0.2	-1.6	-22.4	0.4	-0.7
Cc1ccccc1-c1ccccc1[C@@H]1[C@H](C#N)N(C(=O)c2ccccc2)[C@H]1CO	-0.3	3.7	-12.3	-0.5	0.9
CN1C(=O)c2cc(NC(=O)c3cnccn3)ccc2OC[C@@H]2O[C@@H](CC(=O)O)CC[C@H]21	0.9	-2.0	7.6	-5.9	-0.2
Cc1noc(C)c1NC(=O)Nc1ccc2c(c1)C(=O)N([C@H](C)CO)C[C@@H](C)[C@H](CN(C)C)OCCCC[C@H](C)O2	-3.9	2.8	30.7	1.9	-0.1
CC(C)(C)c1ccc(C(=O)Nc2ccc(S(=O)(=O)Nc3cnc4ccccc4n3)cc2)cc1	2.0	60.5*	-14.0	-0.7	0.2
CNC(=S)Nc1ccc2[nH]c(=O)[nH]c2c1	-0.5	-5.2	2.4	20.9*	-0.1
CS(=O)(=O)N1CCN(c2ccc(NC(=S)NC(=O)c3ccc4c(c3)OCO4)cc2)CC1	-3.4	-2.8	16.8	12.6	43.5*
NC(=O)c1ccc(NC(=O)COC(=O)c2ccccc2SCC(=O)N2CCCC2)cc1	-3.9	1.5	10.7	.	0.1
